According to PubChem BioAssay (Tox21):
Results filed as inconclusive are left out. Calls of active or inactive are those of the source. Unless noted, calls follow the shape of the dose curve; as a rule, active = well fitted curve in the direction sought with a large enough effect in the repeat runs; inconclusive = weak or mixed curves; inactive = no such curve, though single readings can be large; an effect the other way counts as inactive or inconclusive.

Tests used:
[1] = qHTS assay to identify small molecule agonists of H2AX - cell viability counter screen (AID 1224847; calls by dose curve; also: nearly all actives have a fitted effect of over 30% in size; also: potency is read from the fitted curve at half-maximal effect;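 as to activity change, negative = cytotoxicity: wild-type CHO-K1 cells; top concentration of the series differs between compounds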)
Method in brief: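 Cells plated first: CHO-K1, 1000 per well in 10% FBS medium, incubated overnight at 37C. Then 15-point compound titration added (final DMSO 0.76%) for 3 hr. Finally CellTiter-Glo added and luminescence read.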

[2] = qHTS RealTime-Glo MT Cell Viability Assay in HepG2 cells - 24 hour (AID 1224867); also: nearly all actives have a fitted effect of over 50% in size
Method in brief: (§1)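 HepG2 cells were seeded at 600 cells/well together with NanoLuc luciferase and a cell-permeant prosubstrate, preincubated 5 h at 37 C/5% CO2, then pin-dosed with compounds in DMSO. Nonlytic luminescence from viable cells was read at each time point.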

[3] = A CellTox Green Cytotoxicity Assay to monitor cytotoxicity in HEK293 cells - 0 hour (AID 1224869); also: nearly all actives have a fitted effect of over 50% in size; also: potency is read from the fitted curve at half-maximal effect
Method in brief: (§2)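 Real-time, in one plate: 600 HEK293 cells/well with dead-cell DNA dye, pinned compound after 5 h, 37 C incubation over 40 h; viable cells give no appreciable fluorescence.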

[4] = qHTS RealTime-Glo MT Cell Viability Assay in HepG2 cells - 40 hour (AID 1224870); also: nearly all actives have a fitted effect of over 50% in size
Method in brief: (§3)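 Real-time viability: cells seeded at 600 per well together with NanoLuc and cell-permeant prosubstrate, compounds added after 5 h incubation. Luminescence tracked at 0, 8, 16, 24, 32 and 40 h of exposure.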

[5] = qHTS RealTime-Glo MT Cell Viability Assay in HepG2 cells - 8 hour (AID 1224873); also: nearly all actives have a fitted effect of over 55% in size
Method in brief: as §3

[6] = A CellTox Green Cytotoxicity Assay to monitor cytotoxicity in HEK293 cells - 24 hour (AID 1224875); also: nearly all actives have a fitted effect of over 45% in size; also: potency is read from the fitted curve at half-maximal effect; as to activity change: series mostly up to about 77 µM
Method in brief: as §2

[7] = A CellTox Green Cytotoxicity Assay to monitor cytotoxicity in HepG2 cells - 16 hour (AID 1224876); also: nearly all actives have a fitted effect of over 45% in size; also: potency is read from the fitted curve at half-maximal effect
Method in brief: (§4)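 Cytotoxicity was tracked as dead-cell DNA fluorescence in HepG2 cells treated with test compounds at 37 C; each time-point value comes from one kinetic series spanning 0, 8, 16, 24, 32 and 40 h.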

[8] = qHTS RealTime-Glo MT Cell Viability Assay in HepG2 cells - 32 hour (AID 1224877); also: nearly all actives have a fitted effect of over 55% in size
Method in brief: as §1

[9] = A CellTox Green Cytotoxicity Assay to monitor cytotoxicity in HepG2 cells - 24 hour (AID 1224878); also: nearly all actives have a fitted effect of over 45% in size; also: potency is read from the fitted curve at half-maximal effect
Method in brief: as §4

[10] = A CellTox Green Cytotoxicity Assay to monitor cytotoxicity in HepG2 cells - 40 hour (AID 1224879); also: nearly all actives have a fitted effect of over 40% in size; also: potency is read from the fitted curve at half-maximal effect
Method in brief: as §4

[11] = qHTS RealTime-Glo MT Cell Viability Assay in HEK293 cells - 0 hour (AID 1224880); also: top concentration of the series differs between compounds; nearly all actives have a fitted effect of over 45% in size
Method in brief: (§5)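 Kinetic, non-lysing viability readout. Seed HEK293 (600/well) with reagent, incubate 5 h at 37 C/5% CO2, pin 23 nL compound in DMSO, incubate at 37 C, read luminescence at 0, 8, 16, 24, 32, 40 h.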

[12] = A CellTox Green Cytotoxicity Assay to monitor cytotoxicity in HepG2 cells - 32 hour (AID 1224883); also: nearly all actives have a fitted effect of over 50% in size; also: potency is read from the fitted curve at half-maximal effect
Method in brief: as §4

[13] = A CellTox Green Cytotoxicity Assay to monitor cytotoxicity in HEK293 cells - 40 hour (AID 1224871); also: nearly all actives have a fitted effect of over 45% in size
Method in brief: as §2

[14] = qHTS RealTime-Glo MT Cell Viability Assay in HEK293 cells - 16 hour (AID 1224872); also: nearly all actives have a fitted effect of over 50% in size; also: potency is read from the fitted curve at half-maximal effect; as to activity change, negative = cytotoxicity: top concentration of the series differs between compounds
Method in brief: (§6)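 HEK293 cells were seeded at 600 cells/well together with NanoLuc luciferase and cell-permeant prosubstrate, preincubated 5 h at 37 C/5% CO2, then given compound in DMSO by pintool. Luminescence from viable-cell prosubstrate reduction was read repeatedly over 40 h.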

[15] = qHTS RealTime-Glo MT Cell Viability Assay in HEK293 cells - 40 hour (AID 1224874); details: RealTime-Glo luminescence; max response: hits give low values; also: nearly all actives have a fitted effect of over 50% in size; also: potency is read from the fitted curve at half-maximal effect
Method in brief: as §5

[16] = A CellTox Green Cytotoxicity Assay to monitor cytotoxicity in HEK293 cells - 32 hour (AID 1224881); also: nearly all actives have a fitted effect of over 40% in size
Method in brief: as §2

[17] = A CellTox Green Cytotoxicity Assay to monitor cytotoxicity in HepG2 cells - 0 hour (AID 1224882); also: nearly all actives have a fitted effect of over 35% in size
Method in brief: as §4

[18] = qHTS RealTime-Glo MT Cell Viability Assay in HEK293 cells - 32 hour (AID 1224868); also: nearly all actives have a fitted effect of over 50% in size; also: potency is read from the fitted curve at half-maximal effect; as to activity change, negative = cytotoxic: top concentration of the series differs between compounds
Method in brief: as §6
% is scaled to controls: 0 for no effect and ±100 for the full control effect.

CCN(CC)c1ccc2c(c1)Oc1cc(N(CC)CC)ccc1C21OC(=O)c2ccccc21
active: Potency [1] 15.6 µM | Potency [3] 19 µM | Potency [6] 19 µM | Potency [7] 23.9 µM | Potency [9] 23.9 µM | Potency [10] 23.9 µM | Potency [12] 23.9 µM
inactive: Potency [2] | Potency [4] | Potency [5] | Potency [8] | Potency [11]

Cc1c(Cl)c(=O)oc2cc(O)ccc12
inactive: Potency [1] | Potency [2] | Potency [3] | Potency [4] | Potency [13] | Potency [5] | Potency [6] | Potency [7] | Potency [8] | Potency [9] | Potency [10] | Potency [11] | Potency [16] | Potency [17] | Potency [12]
active: Potency [14] 49 µM | Potency [15] 43.6 µM

O=[N+]([O-])c1ccc(CO)cc1
inactive: Potency [1] | Potency [2] | Potency [18] | Potency [3] | Potency [13] | Potency [14] | Potency [5] | max response [15] 7.7% | Potency [6] | Potency [7] | Potency [8] | Potency [9] | Potency [10] | Potency [11] | Potency [16] | Potency [17] | Potency [12]

CCCCCCCCCCCC(=O)Cl
inactive: Potency [1] | Potency [2] | Potency [18] | Potency [4] | Potency [13] | Potency [14] | Potency [5] | max response [15] 0.0053% | Potency [6] | Potency [7] | Potency [8] | Potency [9] | Potency [10] | Potency [11] | Potency [16] | Potency [17] | Potency [12]

Nc1cccnc1N
inactive: Potency [1] | Potency [2] | Potency [3] | Potency [4] | Potency [13] | Potency [5] | Potency [6] | Potency [7] | Potency [8] | Potency [9] | Potency [10] | Potency [11] | Potency [12]

CC(C)=CCC[C@H](C)CC=O
inactive: Potency [1] | Potency [2] | Potency [18] | Potency [3] | Potency [4] | Potency [5] | max response [15] 11.6% | Potency [7] | Potency [8] | Potency [10] | Potency [11] | Potency [17] | Potency [12]

C=CC(=O)OCC(Br)CBr (centres undefined)
inactive: Potency [1] | Potency [2] | Potency [3] | Potency [4] | Potency [5] | Potency [6] | Potency [7] | Potency [8] | Potency [9] | Potency [10] | Potency [16] | Potency [17] | Potency [12]

O=C(Nc1ccc([N+](=O)[O-])cc1)Nc1ccc([N+](=O)[O-])cc1 (tested in a mixture with another compound)
inactive: Potency [2] | Potency [3] | Potency [4] | Potency [5] | Potency [6] | Potency [7] | Potency [11] | Potency [16] | Potency [17]
active: Potency [1] 17.5 µM | Potency [18] 4.77 µM | Potency [15] 4.77 µM | Potency [10] 21.3 µM | Potency [12] 21.3 µM

CC(CC(C)(C)C)CC(C)(C)CC(C)(C)C (centres undefined)
inactive: Potency [1] | Potency [2] | Potency [18] | Potency [3] | Potency [14] | Potency [5] | max response [15] 3.32% | Potency [6] | Potency [7] | Potency [9] | Potency [10] | Potency [11] | Potency [16] | Potency [17] | Potency [12]

NCc1ccco1
inactive: Potency [1] | Potency [2] | Potency [3] | Potency [4] | Potency [13] | Potency [14] | Potency [5] | max response [15] 18.6% | Potency [7] | Potency [8] | Potency [9] | Potency [10] | Potency [11] | Potency [16] | Potency [17] | Potency [12]

CCSCC
inactive: Potency [1] | Potency [2] | Potency [3] | Potency [4] | Potency [13] | Potency [14] | Potency [5] | max response [15] 8.26% | Potency [6] | Potency [7] | Potency [10] | Potency [11] | Potency [17] | Potency [12]

CCCCCCCCCCCCS(=O)(=O)Cl
inactive: activity change, negative = cytotoxicity [1] 2.47% [at 31.6 µM] | activity change, negative = cytotoxicity [2] 3.24% [at 15.8 µM] | cytotoxicity [3] 0.643% [at 15.8 µM] | activity change, negative = cytotoxic [4] 12.8% [at 15.8 µM] | cytotoxicity increase [13] -2.77% [at 15.8 µM] | viability change, negative = cytotoxic [5] -5.43% [at 15.8 µM] | max response [15] 12.1% | activity change [6] -0.292% [at 15.8 µM, hits give high values] | cytotoxicity increase [7] -10.9% [at 15.8 µM] | activity change, negative = cytotoxic [8] 9.6% [at 15.8 µM] | cytotoxicity [9] -12.5% [at 15.8 µM] | cytotoxicity increase [10] -19.9% [at 15.8 µM] | activity change, negative = cytotoxicity [11] -1.06% [at 15.8 µM] | cytotoxicity increase [16] -1.06% [at 15.8 µM] | cytotoxicity [17] -7.13% [at 15.8 µM] | cytotoxicity increase [12] -17.3% [at 15.8 µM]

O=C(c1ccccc1)c1ccc(Cl)cc1
inactive: Potency [1] | Potency [2] | Potency [3] | Potency [4] | Potency [13] | Potency [14] | Potency [5] | max response [15] 0.405% | Potency [6] | Potency [7] | Potency [8] | Potency [9] | Potency [10] | Potency [11] | Potency [17] | Potency [12]

COc1c(Br)cc(Br)c(C)c1Br
inactive: Potency [1] | Potency [2] | Potency [18] | Potency [3] | Potency [4] | Potency [14] | Potency [5] | max response [15] 1.46% | Potency [6] | Potency [8] | Potency [11] | Potency [16]

CCNc1nc(NC(C)(C)C)nc(OC)n1
inactive: Potency [1] | Potency [2] | Potency [3] | Potency [4] | Potency [13] | Potency [5] | Potency [6] | Potency [7] | Potency [8] | Potency [9] | Potency [10] | Potency [11] | Potency [16] | Potency [12]
